Out of some 360,000 compounds screened, about 2,700 (0.75%) were called active. The full list was thinned out, with actives kept by preference. Values without a mark were called inactive. Rule as the data show it: active = inhibition above about 4.5%; inactive = the rest.

This assay concerns Methionine sulfoxide reductase A (Bos taurus). The assay can be described thus: bovine MsrA enzyme inhibitors, primary screen, biochemical, absorbance, HTS (AID 651718).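 Also: 0% = vehicle wells with enzyme and 100% = reference inhibitor wells.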 Conditions: purified bovine MsrA, absorbance read-out; at 15.5 µM; stronger effect = higher value.
The inhibition is the drop in the measured response relative to a control, in per cent. Regarding `COCCCNC(=O)C[C@H]1C[C@@]2(C(=O)OC)C(=C[C@H](C(C)(C)C)O[C@@H]2C)N(Cc2ccc3c(c2)OCO3)C1=O`, the inhibition was -0.56%.

In the case of `COc1cccc(-c2nn(C)c3sc(C(=O)N4CCN(c5ccccc5)CC4)cc23)c1`, the inhibition is 4.59% (active).

For the compound `COC(=O)C1=C(C)N(Cc2ccccc2C(F)(F)F)C(=NCc2ccc(OC)cc2)NC1c1cccc(C(F)(F)F)c1` (centres undefined), the inhibition was -3.43%.

Take `O=C(O)c1ccc(F)c(S(=O)(=O)Nc2ccccc2)c1`: the inhibition is -0.45%.

Turning to `COc1ccc(/C=C/C(=O)Nc2ccc(C34CC5CC(CC(O)(C5)C3)C4)cc2)cc1OC`, the inhibition was 2.4%.

For `COc1cccc(CNC(=O)[C@H]2CCCN2C(=O)[C@H]2CCCN2C(=O)c2ccc(F)cc2)c1`, the inhibition was -0.32%.

Take `COc1ccc(S(=O)(=O)c2c[nH]c(=S)[nH]c2=O)cc1Cl`: the inhibition was 5.55% (active).

With `COc1ccc(C2/C(=C(/O)c3ccccc3)C(=O)C(=O)N2c2ncccn2)cc1OC` (centres undefined), the inhibition was 1.66%.

Consider `COc1cccc(CNC(=O)[C@H]2CCCN2C(=O)[C@H]2CCCN2C(=O)c2cc(F)cc(F)c2)c1`, for which the inhibition is 0.79%.

For the compound `Cc1ccc(S(=O)(=O)Nc2nc(C)cc(-n3nc(C)cc3C)n2)cc1`, the inhibition is -0.42%.

For `Nc1ncnc2c1ncn2C1OC(CO)CC1O` (centres undefined), the inhibition is 1.51%.

As to `O=C(O)CC1S/C(=N\N=C/c2ccccc2O)N(c2ccc(O)cc2)C1=O` (centres undefined), the inhibition is 4.57% (active).

With `COC(=O)c1sccc1N/N=C(\C)c1ccc(F)c(Cl)c1`, the inhibition is -0.14%.

Consider `CCN(CC)c1ccc(C(=O)N/N=C(\C)c2cccc(OC)c2)cc1`, for which the inhibition was 1.78%.

As for `COc1ccccc1C(=O)N1O[C@]23C=C[C@]14C[C@@H](O)CC[C@]4(C)C2CC[C@]1(C)[C@@H]([C@H](C)/C=C/[C@H](C)C(C)C)CC[C@H]13` (some centres undefined), the inhibition is -0.78%.

Consider `Cc1cc(C)nc(NC2=NCC(=O)N2c2ccc(Cl)cc2)n1`, for which the inhibition is 3.92%.

On to `COC(=O)[C@]12C[C@H](CC(=O)N3CCN(C(=O)C4CC4)CC3)C(=O)N(Cc3ccc4c(c3)OCO4)C1=C[C@H](C(C)(C)C)O[C@@H]2C`, for which the inhibition is -0.48%.

`COc1cc(/C=C/C(=O)OCC(=O)N2CCOCC2)ccc1OCC#N`: the inhibition was 2.74%.

With `CC1(C)C/C(=N/Nc2ccc([N+](=O)[O-])cc2[N+](=O)[O-])C(C)(C)O1`, the inhibition is -0.53%.

With `O=[N+]([O-])c1ccc(N=NNc2ccc([N+](=O)[O-])cc2)cc1`, the inhibition was 0.99%.

As to `COc1cc(/C=N/NC(=O)Nc2ccccc2)ccc1OCCOc1ccccc1C`, the inhibition was 0.83%.

As to `O=C(OCc1cc2ccccc2[nH]c1=O)c1cccnc1`, the inhibition was -0.22%.

In the case of `Cc1oc2c(c1C(=O)N1CCOCC1)C(=O)c1ccccc1C2=O`, the inhibition is 14.1% (active).

For `COc1ccccc1-c1ccc([C@@H]2C[C@H]3[C@H](CON3C)CN2S(=O)(=O)c2cc(Cl)cc(Cl)c2)cc1`, the inhibition was -0.24%.

Values taken from PubChem BioAssay AID651718 (The Scripps Research Institute Molecular Screening Center, 2012).
